Inconclusive results are not listed. Entries that show only a call come without a potency. Calls of active or inactive are those of the source. Calls follow the shape of the dose curve; as a rule, active = well fitted inhibition curve with a large enough effect; inconclusive = small, poorly fitted or top-dose-only effect, or effect the other way; inactive = no such curve, though single readings can be large or run the other way.
Potency is read from the fitted curve at half-maximal effect.

The test can be described thus: High Content Imaging Cell-Based qHTS for Inhibitors of the mTORC1 Signaling Pathway in MEF Cells (AID 2667). As to conditions: series mostly up to 38.3 µM. The text has this: NIH Molecular Libraries Probe Production Centers Network [MLPCN]
NIH Chemical Genomics Center [NCGC]
Assay Submitter (PI): Blenis, John; Hoffman, Greg; Harvard University
NCGC Assay Overview: The mammalian target of rapamycin (mTOR) is an intracellular serine/threonine kinase Aberrant regulation of mTOR signaling plays a causative role in a number of human diseases, including cancer, benign tumors such as lymphangioleiomyomatosis (LAM) and Tuberous Sclerosis Complex (TSC), and metabolic diseases such as diabetes and obesity. This project aims to identify inhibitors of ribosomal protein S6 (rpS6) phosphorylation. The phosphorylation of rpS6 is a key event downstream of mTOR activation. The assay uses a phospho-specific antibody of phospho-rpS6 to detect inhibitors of mTOR activation. Mutations in the Tsc1 and Tsc2 genes are the underlying genetic lesions responsible for TSC, causing constitutive activation of the mTORC1 pathway and leading to profound effects on cell metabolism. Aberrant metabolism in cancer has recently received significant attention as a target to develop therapeutic agents in the treatment of cancer.1 As Tsc2-/- cells have lost the ability to respond to energy and growth factor deprivation, these cells are unable to properly down regulate cellular biosynthetic processes in response to metabolic stress, and are thus extremely sensitive to glucose deprivation-induced death.2 A central goal of this project is to explore the unique cell survival and metabolic properties of cells with Tsc1 or Tsc2 by screening for compounds that selectively target the Tsc2-/- MEFs by screening both Tsc2-/- and WT MEF cell lines. We hope to better understand these aspects of TSC physiology in order to exploit them for therapeutic benefit.
NCGC IN Cell Assay Protocol:
For quantitative high throughput analysis of mTORC1 signaling, we developed a cell-based assay for immuno-fluorescence based detection of rpS6 phosphorylation on the Acumen Explorer that will be used a platform for the primary small molecule screen. Mouse embryonic fibroblasts (MEFs) are cultured in 1536-well plates using DMEM + 10% FBS. Twenty-four hrs after plating, test compounds (solubilized in DMSO) are delivered and incubated with the cells for 24 hrs at 37 degree Celsius. Following the incubation, media with compound is aspirated and the cells are fixed in 4% paraformaldehyde (PFA) containing PBS + 0.2% TX-100. Next, PFA is aspirated, cells are washed two times with PBS plus 0.2% TX-100 and the cells are blocked for 1 hr at room temperature (blocking buffer: LiCOR Blocking Buffer plus 0.2% TX-100). This is followed by aspiration and staining with Alexa-488 conjugated-phospho-rpS6 Ser235/236 antibody for 2 hours at room temperature (Cell Signaling Technology # 4803, 1:50 dilution in blocking buffer). Cells are washed two times with PBS plus 0.2% TX-100, and stained with 10 uM propidium iodide (PI) for 20-25 minutes for cell number measurement (1:500 dilution of Hoescht staining is also added for IN Cell imaging). Active wells which are selected (based on Acumen results) are imaged on the IN Cell 1000 (GE Healthcare) using the D360/40X and HQ480/40X excitation filters for the Hoechst and Alexa-488 cytoplasmic stains, respectively. The fluorescence emission filters used were HQ460/40M and HQ535/50M for the Hoechst and Alexa-488 cytoplasmic stains, respectively. The normalized phospho-S6 staining is calculated as the ratio of […] for the single concentration rapamycin control ([…] nM) and DMSO columns. […] Inhibition of the pathway is defined based on the normalized phospho-S6 intensity in rapamycin treated cells. Each treatment is reported as the % positive cells in the well, where thresholds are defined by selecting wells with the highest and lowest signal and differentiating between the % non-active and % active populations. […]
(In qHTS, concentration-response curves come from the screen itself.)
`C[C@]12CC[C@@H]3c4ccc(O)cc4CC[C@H]3[C@@H]1CC[C@@H]2O`: the Potency entry was “inactive”. Regarding `N[C@@H](Cc1cnc[nH]1)C(=O)O`, the Potency entry is “inactive”. With `CC(C)COC(=O)OCN1C(=O)CN(CCN2CC(=O)N(COC(=O)OCC(C)C)C(=O)C2)CC1=O`, the Potency result is “inactive”.

`Nc1cc(Cl)c(NC2=NCCN2)c(Cl)c1`: the Potency result is “inactive”. Turning to `C[C@@H]1C(=O)NC2=Nc3cccc(Cl)c3CN21`, the Potency result is “inactive”. Turning to `CCC(NC(C)C)C(O)c1ccc(O)c(O)c1` (configuration not stated), the Potency entry is “inactive”. Consider `C1CCc2nnnn2CC1`, for which the Potency entry was “inactive”.

Turning to `CNCCC(Oc1ccccc1C)c1ccccc1` (configuration not stated), the Potency result is “inactive”. On to `CC1(C)CCC(NC(=O)[C@@H](N)CCC(=O)O)CC1`, for which the Potency result is “inactive”.

`CC(C)C[C@H]1C(=O)N2CCC[C@H]2[C@]2(O)O[C@](NC(=O)[C@@H]3C=C4c5cccc6[nH]c(Br)c(c56)C[C@H]4N(C)C3)(C(C)C)C(=O)N12`: the Potency result is “inactive”. In the case of `O=C1CCC(c2ccc(-n3ccnc3)cc2)=NN1`, the Potency entry is “inactive”. As to `O=C(O)c1cc2cc(Cc3cccnc3)ccc2o1`, the Potency result was “inactive”. On to `COc1cc2c(cc1O)CC[C@@H]1[C@@H]2CC[C@]2(C)[C@@H](O)CC[C@@H]12`, for which the Potency result was “inactive”. For `Oc1ccc(O)cc1` the value was “inactive”. Regarding `CCCn1c(=O)[nH]c(=O)c2[nH]cnc21`, the Potency entry was “inactive”. As for `N[C@H](CO)C(=O)O`, the Potency result was “inactive”. Regarding `CCCC1O[C@@H]2C[C@H]3[C@@H]4CCC5=CC(=O)C=C[C@]5(C)[C@H]4[C@@H](O)C[C@]3(C)[C@]2(C(=O)CO)O1` (some centres not stated), the Potency result is “inactive”. Turning to `COc1cc(NS(C)(=O)=O)ccc1Nc1c2ccccc2nc2ccccc12`, the Potency is 3.69 µM (active). Regarding `CC(=O)O[C@H]1C[C@@H]2CC[C@@H]3[C@H](CC[C@@]4(C)[C@H]3C[C@H]([N+]3(C)CCCCC3)[C@@H]4OC(C)=O)[C@@]2(C)C[C@@H]1[N+]1(C)CCCCC1`, the Potency entry is “inactive”. Turning to `CC(CCc1ccccc1)NCC(O)c1ccc(O)c(C(N)=O)c1` (configuration not stated), the Potency entry was “inactive”. Consider `C[N+]1(CCCCC[N+]2(C)CCCC2)CCCC1`, for which the Potency entry is “inactive”. Turning to `COC(=O)[C@H]1[C@H]2C[C@H]3c4[nH]c5ccccc5c4CCN3C[C@H]2CC[C@@H]1O`, the Potency result is “inactive”.

These data come from PubChem BioAssay (NCATS).
